According to PubChem BioAssay (NCATS):
Where “and” joins values, the source holds several entries; their conditions need not be identical. Equal entries are not always repeated. Inconclusive results are not listed. Entries that show only a call come without a potency. Calls of active or inactive are those of the source. Unless noted, calls come from the whole dose curve; as a rule, active = well fitted curve in the direction sought with a large enough effect; inconclusive = small, poorly fitted or top-dose-only effect, or another doubt; inactive = no such curve, though single readings can be large; an effect the other way counts as inactive or inconclusive.

What was measured:
[1] = molecular target: Peptidyl-prolyl cis-trans isomerase NIMA-interacting 1 (Homo sapiens) (UniProt Q13526); experiment: qHTS Validation Assay to Find Inhibitors of Pin1 (AID 504536; active = well fitted inhibition curve with a large enough effect in the polarisation, with a control signal flat, not every such curve was filed as active; the % refers to the polarisation; note: potency is the fitted concentration of half-maximal effect)
Chain of Peptidyl-prolyl cis-trans isomerase NIMA-interacting 1 (Homo sapiens) (Q13526 whole entry, looked up): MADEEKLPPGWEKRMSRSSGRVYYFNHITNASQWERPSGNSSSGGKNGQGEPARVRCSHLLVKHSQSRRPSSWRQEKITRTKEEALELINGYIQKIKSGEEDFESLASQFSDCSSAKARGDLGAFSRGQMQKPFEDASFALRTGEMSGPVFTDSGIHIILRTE
Method in brief: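 Fluorescence polarization competition: compounds (titration) displace HiFluor-488-labeled Pin1-1b peptide from Pin1 (0.3 uM final) in pH 7.5 HEPES buffer with DTT, 10 min at room temperature; %Activity normalized to no-enzyme wells, curves fitted.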

[2] = molecular target: Phosphoglycerate kinase, glycosomal (Trypanosoma brucei brucei) (UniProt P07378); experiment: qHTS Validation Assay to Find Inhibitors of Phosphoglycerate Kinase (AID 504547); note: potency is the fitted concentration of half-maximal effect
Chain of Phosphoglycerate kinase, glycosomal (Trypanosoma brucei brucei) (P07378 whole entry, looked up): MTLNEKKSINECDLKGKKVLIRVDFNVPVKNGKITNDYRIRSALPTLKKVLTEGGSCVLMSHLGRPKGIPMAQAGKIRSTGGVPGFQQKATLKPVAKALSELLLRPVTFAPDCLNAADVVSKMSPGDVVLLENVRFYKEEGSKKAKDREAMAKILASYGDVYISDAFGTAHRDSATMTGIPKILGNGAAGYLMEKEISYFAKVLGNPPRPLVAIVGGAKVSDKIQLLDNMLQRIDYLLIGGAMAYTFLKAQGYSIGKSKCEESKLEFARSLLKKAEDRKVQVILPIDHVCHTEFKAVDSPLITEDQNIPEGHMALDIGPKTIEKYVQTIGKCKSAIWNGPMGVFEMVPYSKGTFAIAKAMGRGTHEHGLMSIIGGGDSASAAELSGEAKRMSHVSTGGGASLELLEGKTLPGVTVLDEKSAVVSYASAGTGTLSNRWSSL
Method in brief: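 Inhibition of the enzyme is judged by a Kinase-Glo Plus luminescent signal following a one-hour incubation at room temperature. Because 1,3-BPG is unstable, it is made in situ by GAPDH at 100nM final; no-PGK wells define the baseline.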

[3] = molecular target: phosphoglycerate mutase (Leishmania major) (UniProt Q4Q090); experiment: qHTS Validation Assay to Find Inhibitors of Phosphoglycerate Mutase (AID 504548); note: series mostly up to about 58 µM
Chain of phosphoglycerate mutase (Leishmania major) (Q4Q090 1-553): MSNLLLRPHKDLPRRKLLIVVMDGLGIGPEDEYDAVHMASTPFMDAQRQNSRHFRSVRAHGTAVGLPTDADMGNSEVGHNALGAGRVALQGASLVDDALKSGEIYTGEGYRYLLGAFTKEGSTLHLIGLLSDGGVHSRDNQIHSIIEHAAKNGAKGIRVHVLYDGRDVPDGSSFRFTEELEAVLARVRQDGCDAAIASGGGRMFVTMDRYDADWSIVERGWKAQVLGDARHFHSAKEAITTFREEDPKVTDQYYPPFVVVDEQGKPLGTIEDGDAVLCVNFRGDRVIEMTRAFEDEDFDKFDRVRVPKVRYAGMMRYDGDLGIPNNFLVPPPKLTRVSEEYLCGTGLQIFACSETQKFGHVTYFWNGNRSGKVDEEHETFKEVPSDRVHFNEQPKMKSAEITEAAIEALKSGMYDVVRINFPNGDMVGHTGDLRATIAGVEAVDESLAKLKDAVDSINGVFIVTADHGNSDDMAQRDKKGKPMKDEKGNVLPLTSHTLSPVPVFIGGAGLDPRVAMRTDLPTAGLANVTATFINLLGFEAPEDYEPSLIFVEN
Method in brief: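 Luminescent end-point read-out via Kinase-GloPlus after a 10-minute development. Reaction: 1.25nM Leishmania major PGAM with substrate and compound, 45 minutes at room temperature in TEA buffer (pH 7.6) with MgCl2 and Tween-20.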

[4] = molecular target: Ubiquitin carboxyl-terminal hydrolase 1 (Homo sapiens) (UniProt O94782); experiment: Inhibitors of USP1/UAF1: Pilot qHTS (AID 504865); note: nearly all actives have a fitted effect of over 35% in size; note: potency is the fitted concentration of half-maximal effect
Chain of Ubiquitin carboxyl-terminal hydrolase 1 (Homo sapiens) (O94782 whole entry, looked up): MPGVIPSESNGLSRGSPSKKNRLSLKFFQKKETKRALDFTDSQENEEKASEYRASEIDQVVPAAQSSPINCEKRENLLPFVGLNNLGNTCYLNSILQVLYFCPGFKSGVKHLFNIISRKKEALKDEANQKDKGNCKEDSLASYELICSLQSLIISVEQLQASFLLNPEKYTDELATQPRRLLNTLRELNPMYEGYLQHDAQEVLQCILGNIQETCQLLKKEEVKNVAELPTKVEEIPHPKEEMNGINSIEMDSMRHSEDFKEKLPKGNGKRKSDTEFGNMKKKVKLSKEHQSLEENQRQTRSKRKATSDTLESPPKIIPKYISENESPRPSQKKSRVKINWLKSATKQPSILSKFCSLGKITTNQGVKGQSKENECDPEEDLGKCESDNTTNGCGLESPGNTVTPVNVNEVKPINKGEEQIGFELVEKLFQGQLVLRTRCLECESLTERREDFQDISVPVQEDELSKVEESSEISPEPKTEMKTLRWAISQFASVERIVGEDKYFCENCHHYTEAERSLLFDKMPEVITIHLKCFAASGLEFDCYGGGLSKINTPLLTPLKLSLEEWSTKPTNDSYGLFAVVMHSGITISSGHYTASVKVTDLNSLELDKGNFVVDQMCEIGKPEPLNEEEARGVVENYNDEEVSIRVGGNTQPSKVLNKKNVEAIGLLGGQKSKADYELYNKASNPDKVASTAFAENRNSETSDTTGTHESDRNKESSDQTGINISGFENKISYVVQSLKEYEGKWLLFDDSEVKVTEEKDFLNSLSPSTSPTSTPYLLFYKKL
Method in brief: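 USP1/UAF1 complex (1nM) preincubated with compound 15 min at room temperature, then Ub-Rho substrate (150nM final) added. Fluorescence read kinetically at 480/540 nm, 6 reads every 60 seconds. Buffer: 50mM HEPES pH 7.8, 0.5mM EDTA, 0.1 mg/ml BSA, 1mM TCEP, 0.01% Tween-20.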

[5] = qHTS for Inhibitors of ATXN expression: Validation of Cytotoxic Assay (AID 588349)
Method in brief: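 Read-out: ATP-based luminescence (CellTiter Glo) reflecting viability of HEK293 cells after 72 hr incubation at 37 degrees C with a concentration series of each compound.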

[6] = qHTS for Inhibitors of ATXN expression: Validation (AID 588378); note: nearly all actives have a fitted effect of over 75% in size; note: potency is the fitted concentration of half-maximal effect
Method in brief: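 Luminescence from an ATXN2-FFLuc reporter in HEK293 cells served as read-out after 24 h compound treatment at 37 degrees C; CellTiter-Fluor fluorescence was recorded first to assess viability.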

[7] = molecular target: DNA dC->dU-editing enzyme APOBEC-3G (Homo sapiens) (UniProt Q9HC16); experiment: qHTS for inhibitors of Vif-A3G interactions: Validation (AID 588379)
Chain of DNA dC->dU-editing enzyme APOBEC-3G (Homo sapiens) (Q9HC16 whole entry, looked up): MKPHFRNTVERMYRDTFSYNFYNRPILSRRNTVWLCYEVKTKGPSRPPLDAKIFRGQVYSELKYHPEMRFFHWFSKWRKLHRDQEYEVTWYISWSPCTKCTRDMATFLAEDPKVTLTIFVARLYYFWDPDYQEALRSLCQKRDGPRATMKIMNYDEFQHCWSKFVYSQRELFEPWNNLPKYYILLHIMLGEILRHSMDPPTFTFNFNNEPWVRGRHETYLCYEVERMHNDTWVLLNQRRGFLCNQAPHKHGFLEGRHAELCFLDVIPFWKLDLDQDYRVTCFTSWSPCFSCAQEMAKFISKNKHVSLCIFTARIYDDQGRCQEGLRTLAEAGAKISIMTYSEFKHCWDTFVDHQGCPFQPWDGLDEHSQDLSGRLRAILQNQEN
Method in brief: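 HeLa cells stably expressing Vif and A3G-eYFP, 700 cells/well, incubated overnight at 37 deg C, then exposed to compound overnight at 37 deg C. Inhibition of Vif-mediated degradation read as increased yellow fluorescence (Ex 488/Em 500-530) by laser-scanning cytometry.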

[8] = molecular target: Estrogen receptor (Homo sapiens) (UniProt P03372); experiment: qHTS assay for small molecule antagonists of estrogen receptor alpha signaling (AID 588513; active = well fitted curve in the direction sought with a large enough effect in the signal ratio, with a control signal flat, not every such curve was filed as active; the % refers to the signal ratio)
Chain of Estrogen receptor (Homo sapiens) (P03372 whole entry, looked up): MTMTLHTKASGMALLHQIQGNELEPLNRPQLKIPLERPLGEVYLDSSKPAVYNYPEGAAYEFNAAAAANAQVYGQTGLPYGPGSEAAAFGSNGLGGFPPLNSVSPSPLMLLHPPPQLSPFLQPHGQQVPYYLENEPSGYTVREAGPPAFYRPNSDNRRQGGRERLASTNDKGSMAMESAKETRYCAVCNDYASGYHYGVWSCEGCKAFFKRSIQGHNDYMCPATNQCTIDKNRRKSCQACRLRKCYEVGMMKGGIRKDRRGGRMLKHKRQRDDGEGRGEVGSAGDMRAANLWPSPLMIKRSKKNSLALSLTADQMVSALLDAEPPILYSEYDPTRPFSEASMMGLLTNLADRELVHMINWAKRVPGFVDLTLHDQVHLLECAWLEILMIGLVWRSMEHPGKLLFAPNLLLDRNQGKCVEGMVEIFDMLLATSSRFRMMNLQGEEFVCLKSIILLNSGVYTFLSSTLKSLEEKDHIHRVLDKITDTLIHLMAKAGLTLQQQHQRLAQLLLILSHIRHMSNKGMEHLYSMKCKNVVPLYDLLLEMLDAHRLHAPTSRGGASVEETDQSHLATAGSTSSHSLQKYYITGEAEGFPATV
Method in brief: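 ER-alpha-UAS-bla GripTite HEK 293 cells in medium with 2% charcoal/dextran-treated FBS were preincubated 4 h at 37 C, dosed with compound (1:2 titration), stimulated with 0.5nM 17-beta-estradiol for 18 h, then read by CCF4 beta-lactamase fluorescence.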

[9] = molecular target: Glucocorticoid receptor (Homo sapiens) (UniProt P04150); experiment: qHTS assay for small molecule agonists of glucocorticoid receptor signaling (AID 588532; active = well fitted curve in the direction sought with a large enough effect in the signal ratio, with a control signal flat; the % refers to the signal ratio); details: HeLa MMTV-bla, beta-lactamase ratio, agonist, 18 h; stronger effect = higher value; percent of dexamethasone control, DMSO zero
Method in brief: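 Quantitative HTS using CellSensor MMTV-bla HeLa cells in charcoal/dextran-treated serum; compounds tested up to 92 uM. After 18 h at 37 C, CCF4 dye reported reporter induction.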

[10] = molecular target: Glucocorticoid receptor (Homo sapiens) (UniProt P04150); experiment: qHTS assay for small molecule antagonists of glucocorticoid receptor signaling (AID 588533; active = well fitted inhibition curve with a large enough effect in the signal ratio, with a control signal flat, not every such curve was filed as active; the % refers to the signal ratio;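 note: cells stimulated with 2 nM dexamethasone as agonist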)
Method in brief: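 Antagonist-mode qHTS: compound titrations added to GRE-bla HeLa cells, then dexamethasone 2 nM final; 18 h, 37 C. CCF4 FRET fluorescence normalized to dexamethasone and DMSO; IC50 from Hill fit.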

[11] = molecular target: Peroxisome proliferator-activated receptor gamma (Homo sapiens) (UniProt P37231); experiment: qHTS assay for small molecule agonists of peroxisome proliferator-activated receptor gamma signaling (AID 588536; active = well fitted curve in the direction sought with a large enough effect in the signal ratio, with a control signal flat, not every such curve was filed as active; the % refers to the signal ratio)
Chain of Peroxisome proliferator-activated receptor gamma (Homo sapiens) (P37231 whole entry, looked up): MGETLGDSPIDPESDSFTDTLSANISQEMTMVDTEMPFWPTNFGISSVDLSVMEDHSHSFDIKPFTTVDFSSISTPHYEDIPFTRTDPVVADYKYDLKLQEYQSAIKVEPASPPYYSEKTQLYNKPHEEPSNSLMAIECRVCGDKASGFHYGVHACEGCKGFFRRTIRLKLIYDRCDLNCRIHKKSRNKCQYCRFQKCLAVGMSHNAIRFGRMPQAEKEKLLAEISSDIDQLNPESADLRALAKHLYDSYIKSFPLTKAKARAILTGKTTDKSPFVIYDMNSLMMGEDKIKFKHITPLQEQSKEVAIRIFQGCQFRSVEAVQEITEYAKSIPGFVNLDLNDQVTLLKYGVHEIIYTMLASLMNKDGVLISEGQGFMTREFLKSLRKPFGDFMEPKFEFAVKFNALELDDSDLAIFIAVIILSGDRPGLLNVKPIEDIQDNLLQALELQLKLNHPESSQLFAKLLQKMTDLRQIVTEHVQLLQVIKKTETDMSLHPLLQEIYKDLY
Method in brief: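 Test agents, titrated, stimulated HEK293 UAS-bla cells overnight (16 h, 37 C). Substrate CCF4 was then added for two hours at room temperature before fluorescence reading.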

[12] = molecular target: Peroxisome proliferator-activated receptor gamma (Homo sapiens) (UniProt P37231); experiment: qHTS assay for small molecule antagonists of peroxisome proliferator-activated receptor gamma signaling (AID 588537; active = well fitted inhibition curve with a large enough effect in the signal ratio, with a control signal flat, not every such curve was filed as active; the % refers to the signal ratio;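 note: reporter cells co-stimulated with 50 nM rosiglitazone agonist during compound treatment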)
Method in brief: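 Antagonist mode, beta-lactamase reporter in HEK293; charcoal/dextran FBS 1%; 3000 cells/well, 37 C 6-6.5 h; cpd titration + rosiglitazone 50 nM final, 16 h 37 C; CCF4, 2 h RT; 460/530 nm; Hill fit → IC50, efficacy.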

[13] = molecular target: Vitamin D3 receptor (Homo sapiens) (UniProt P11473); experiment: qHTS assay for small molecule antagonists of vitamin D receptor signaling (AID 588541; calls by dose curve;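 note: receptor activated by calcitriol during compound treatment; series mostly up to about 77 µM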)
Chain of Vitamin D3 receptor (Homo sapiens) (P11473 whole entry, looked up): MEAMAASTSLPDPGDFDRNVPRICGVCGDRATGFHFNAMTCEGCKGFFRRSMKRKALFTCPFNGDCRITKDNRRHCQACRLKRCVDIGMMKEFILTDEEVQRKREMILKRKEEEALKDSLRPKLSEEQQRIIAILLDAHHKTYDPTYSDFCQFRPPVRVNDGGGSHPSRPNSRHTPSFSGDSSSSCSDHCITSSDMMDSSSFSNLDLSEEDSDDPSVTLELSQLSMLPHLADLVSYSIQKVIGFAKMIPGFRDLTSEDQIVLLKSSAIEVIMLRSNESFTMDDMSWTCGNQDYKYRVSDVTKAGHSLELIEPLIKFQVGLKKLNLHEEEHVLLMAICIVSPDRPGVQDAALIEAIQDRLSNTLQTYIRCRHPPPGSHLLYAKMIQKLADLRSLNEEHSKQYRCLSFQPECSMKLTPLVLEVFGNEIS
Method in brief: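 Antagonist-mode beta-lactamase reporter assay: HEK293T VDR-UAS-bla cells were exposed to titrated compound alongside 1-alpha,25-dihydroxyvitamin D3 at 3 nM final for 16 h. Values were normalized to the 50 nM agonist control and DMSO basal, with IC50 and efficacy from Hill equation fits.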

[14] = molecular target: Vitamin D3 receptor (Homo sapiens) (UniProt P11473); experiment: qHTS assay for small molecule agonists of vitamin D receptor signaling (AID 588543; calls by dose curve)
Method in brief: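 GeneBLAzer VDR-UAS-bla HEK293T cells in 2% charcoal-stripped FBS medium were dosed with compound titrations for 16 h at 37 °C; CCF4 β-lactamase readout (405 nm ex, 460/530 nm em). EC50 and efficacy from Hill fits, normalized to 50 nM calcitriol (100%) and DMSO (0%).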

[15] = qHTS assay for small molecule agonists of retinoid X receptor alpha signaling (AID 588544); details: HEK293T RXRa-UAS-bla, beta-lactamase reporter, 18 h; 530 nm emission
[16] = molecular target: Androgen receptor (Homo sapiens) (UniProt P10275); experiment: qHTS assay for small molecule agonists of androgen receptor signaling (AID 588515; active = well fitted curve in the direction sought with a large enough effect in the signal ratio, with a control signal flat; the % refers to the signal ratio); details: AR-UAS-bla HEK293, beta-lactamase ratio, agonist 16 h; stronger effect = higher value
Method in brief: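 EC50 and efficacy came from Hill fits of titrations (up to 92 uM) normalized to 30 nM R1881 as 100% and DMSO as 0%. Compound exposure was 16 h at 37 C on AR-UAS-bla HEK293 cells, with a 405/460/530 nm CCF4 fluorescence read.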

[17] = molecular target: Androgen receptor (Homo sapiens) (UniProt P10275); experiment: qHTS assay for small molecule antagonists of androgen receptor signaling (AID 588516; active = well fitted curve in the direction sought with a large enough effect in the signal ratio, with a control signal flat, not every such curve was filed as active; the % refers to the signal ratio)
Method in brief: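 AR-UAS-bla-GripTite HEK 293 cells (2000/well, 5 h at 37 C) received compound titrations, then R1881 at 10 nM final; after 16 h at 37 C, CCF4 dye 2 h RT, beta-lactamase fluorescence read; IC50 from Hill fits.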

[18] = qHTS assay for small molecule antagonists of peroxisome proliferator-activated receptor delta signaling (AID 588535; active = well fitted inhibition curve with a large enough effect in the signal ratio, with a control signal flat, not every such curve was filed as active; the % refers to the signal ratio;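 for max response: cells co-treated with a PPAR-delta agonist as stimulator during compound exposure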); details: HEK293T PPARd-UAS-bla, beta-lactamase FRET ratio, 18 h; 460 nm channel
Method in brief: (§1)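 HEK293T PPAR-delta-UAS-bla cells, 4000/well, 2% charcoal/dextran FBS; 5 h 37 C; cpd titration; 18 h 37 C; CCF4 2 h RT; FI 460/530 nm; Hill fit → IC50, efficacy.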

[19] = molecular target: Peroxisome proliferator-activated receptor delta (Homo sapiens) (UniProt Q03181); experiment: as above
Chain of Peroxisome proliferator-activated receptor delta (Homo sapiens) (Q03181 whole entry, looked up): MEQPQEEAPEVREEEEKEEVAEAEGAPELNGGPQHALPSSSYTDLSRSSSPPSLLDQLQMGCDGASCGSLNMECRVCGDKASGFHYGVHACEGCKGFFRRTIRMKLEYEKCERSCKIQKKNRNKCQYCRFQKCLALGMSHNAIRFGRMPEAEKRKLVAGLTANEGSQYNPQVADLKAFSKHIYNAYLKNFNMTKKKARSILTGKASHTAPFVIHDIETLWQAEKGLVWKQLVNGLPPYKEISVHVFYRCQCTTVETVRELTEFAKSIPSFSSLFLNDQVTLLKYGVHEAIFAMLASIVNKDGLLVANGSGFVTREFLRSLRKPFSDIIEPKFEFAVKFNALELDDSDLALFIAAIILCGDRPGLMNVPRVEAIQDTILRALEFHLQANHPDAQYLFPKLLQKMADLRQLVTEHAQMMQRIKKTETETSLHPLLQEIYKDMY
Method in brief: as §1

[20] = molecular target: Bile acid receptor (Homo sapiens) (UniProt Q96RI1); experiment: qHTS assay for small molecule antagonists of farnesoid X receptor signaling (AID 588526; calls by dose curve)
Chain of Bile acid receptor (Homo sapiens) (Q96RI1 whole entry, looked up): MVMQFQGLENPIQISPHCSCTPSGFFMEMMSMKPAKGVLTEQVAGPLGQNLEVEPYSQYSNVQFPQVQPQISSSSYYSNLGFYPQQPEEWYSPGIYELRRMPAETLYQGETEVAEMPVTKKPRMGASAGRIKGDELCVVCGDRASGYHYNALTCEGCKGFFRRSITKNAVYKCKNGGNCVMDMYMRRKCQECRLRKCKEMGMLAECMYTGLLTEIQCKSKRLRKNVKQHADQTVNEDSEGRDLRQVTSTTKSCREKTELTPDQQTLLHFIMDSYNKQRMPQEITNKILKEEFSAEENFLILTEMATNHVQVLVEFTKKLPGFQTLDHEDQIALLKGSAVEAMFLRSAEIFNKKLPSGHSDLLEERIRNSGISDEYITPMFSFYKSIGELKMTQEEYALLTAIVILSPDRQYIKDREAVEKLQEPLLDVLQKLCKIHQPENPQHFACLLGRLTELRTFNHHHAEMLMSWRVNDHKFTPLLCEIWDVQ
Method in brief: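 Beta-lactamase reporter antagonist mode: HEK293T FXR-UAS-bla cells, titrated compound, CDCA stimulation, 16 h 37 C, CCF4 dye 2 h RT. Data normalized to CDCA 50 uM and DMSO; Hill-fit IC50.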

Row | Structure (SMILES) | Potency [1] | Potency [2] | outcome [3] | Potency [4] | outcome [5] | Potency [6] | outcome [7] | outcome [8] | activation [9] | Potency [10] | outcome [11] | Potency [12] | outcome [13] | outcome [14] | max response [15] | activation [16] | outcome [17] | max response [18] | outcome [19] | Potency [20]
1 | NCCS(=O)(=O)O | inactive | inactive | inactive | inactive | inactive | inactive | inactive | inactive | 1.42% (inactive) | inactive | inactive | inactive | inactive | inactive | -14.9% |  |  |  |  | 
2 | CC(C)(Oc1ccc(C2CC2(Cl)Cl)cc1)C(=O)O (stereo not given) | inactive | inactive | inactive | inactive | inactive | inactive |  | inactive | -2.49% (inactive) | inactive |  | inactive | inactive | inactive |  | -8.82% (inactive) | inactive | -19.7% | inactive | 
3 | O=C(Nc1ccc([N+](=O)[O-])cc1Cl)c1cc(Cl)ccc1O | inactive | inactive | inactive | inactive |  | inactive |  |  | -5.17% (inactive) |  |  |  |  |  |  |  |  |  |  | 
4 | O=C(CCCN1CCC(O)(c2ccc(Cl)cc2)CC1)c1ccc(F)cc1 | inactive | inactive | inactive | inactive | inactive | inactive | inactive |  | -2.91% (inactive) | inactive | inactive | inactive |  |  | -1.31% |  |  |  |  | inactive
5 | CN1CCC(=C2c3ccccc3C=Cc3ccccc32)CC1 | inactive | inactive | inactive | inactive | inactive |  | inactive |  |  |  |  |  |  |  |  |  |  |  |  | 
6 | CC(C)Cc1ccc(C(C)C(=O)O)cc1 (stereo not given) | inactive | inactive | inactive | inactive | inactive | inactive |  | inactive | -8.45% (inactive) | inactive | inactive | inactive |  |  | 27.4% |  |  | 43% | inactive | 
7 | COc1ccc2[nH]cc(CCNC(C)=O)c2c1 | inactive | inactive | inactive | inactive | inactive | inactive | inactive | inactive | -4.76% (inactive) and 1.7% (inactive) and -3.63% (inactive) | inactive | inactive | inactive | inactive | inactive | 4.26% and -2.38% and 20.7% |  |  | 14.8% and 21.6% and 4.95% | inactive | inactive
8 | Cc1ccc(C(=O)Nc2ccc(S(=O)(=O)O)c3cc(S(=O)(=O)O)cc(S(=O)(=O)O)c23)cc1NC(=O)c1cccc(NC(=O)Nc2cccc(C(=O)Nc3cc(C(=O)Nc4ccc(S(=O)(=O)O)c5cc(S(=O)(=O)O)cc(S(=O)(=O)O)c45)ccc3C)c2)c1 | 426 nM (active) | 2690 nM (active) | inactive | 14.1 µM (active) and 7.94 µM (active) and 5.01 µM (active) | inactive | inactive | inactive |  |  |  |  |  |  |  |  |  |  |  |  | 
9 | CN(C)C(=O)C(CCN1CCC(O)(c2ccc(Cl)cc2)CC1)(c1ccccc1)c1ccccc1 | inactive | inactive | inactive | inactive |  |  | inactive |  |  |  |  |  |  |  |  |  |  |  |  | 
10 | NS(=O)(=O)c1cc2c(cc1Cl)NCNS2(=O)=O | inactive | inactive | inactive | inactive | inactive | inactive |  | inactive | -0.573% (inactive) | inactive | inactive | inactive | inactive | inactive | 1.78% and -10.2% |  |  |  |  | inactive
11 | N[C@@H](Cc1c[nH]c2ccc(O)cc12)C(=O)O | inactive | inactive | inactive | inactive | inactive | inactive |  | inactive | -7.97% (inactive) |  | inactive | inactive | inactive | inactive | -7.77% |  |  | 3.83% | inactive | 
12 | O=C(c1ccc(F)cc1)C1CCN(CCn2c(=O)[nH]c3ccccc3c2=O)CC1 | inactive | inactive | inactive | inactive | inactive | inactive | inactive |  |  |  |  |  |  |  |  |  |  |  |  | 
13 | Cc1cc(C(C)(C)C)c(O)c(C)c1CC1=NCCN1 | inactive | inactive | inactive | inactive | inactive |  | inactive |  |  |  |  |  |  |  |  |  |  |  |  | 
14 | CNCCCC12CCC(c3ccccc31)c1ccccc12 | inactive | inactive | inactive | inactive |  | 15800 nM (active) | inactive |  |  |  |  |  |  |  |  |  |  |  |  | 
15 | O=c1[nH]cc(F)c(=O)[nH]1 | inactive | inactive | inactive | inactive | inactive |  |  | inactive |  | inactive |  |  | inactive | inactive | -12.4% |  |  |  |  | 
16 | COC(=O)Nc1nc2ccc(C(=O)c3cccs3)cc2[nH]1 | inactive | inactive | inactive | inactive |  | inactive | inactive |  |  |  |  |  |  |  |  |  |  |  |  | 
17 | NCCCCCC(=O)O |  | inactive | inactive | inactive | inactive | inactive |  |  |  |  |  |  |  |  |  |  |  |  |  | 
